Results taken from PubChem BioAssay AID2283218 (EPA ToxCast).
Activity calls are given as the source filed them. Rule for the calls: active = hit-call score of the fitted dose curve at least 0.9, where 1 is the maximum; inactive = score below 0.9.

Each compound was assayed against human Zeta Chain of T Cell Receptor Associated Protein Kinase 70 (ZAP70), ZAP70 (gene 7535) (UniProt P43403) (assay: NVS_ENZ_hZAP70: NovaScreen (NVS) Enzymatic Assay for human Zeta Chain of T Cell Receptor Associated Protein Kinase 70 (ZAP70)).
Chain of human Zeta Chain of T Cell Receptor Associated Protein Kinase 70 (ZAP70), ZAP70 (gene 7535) (P43403 whole entry, looked up): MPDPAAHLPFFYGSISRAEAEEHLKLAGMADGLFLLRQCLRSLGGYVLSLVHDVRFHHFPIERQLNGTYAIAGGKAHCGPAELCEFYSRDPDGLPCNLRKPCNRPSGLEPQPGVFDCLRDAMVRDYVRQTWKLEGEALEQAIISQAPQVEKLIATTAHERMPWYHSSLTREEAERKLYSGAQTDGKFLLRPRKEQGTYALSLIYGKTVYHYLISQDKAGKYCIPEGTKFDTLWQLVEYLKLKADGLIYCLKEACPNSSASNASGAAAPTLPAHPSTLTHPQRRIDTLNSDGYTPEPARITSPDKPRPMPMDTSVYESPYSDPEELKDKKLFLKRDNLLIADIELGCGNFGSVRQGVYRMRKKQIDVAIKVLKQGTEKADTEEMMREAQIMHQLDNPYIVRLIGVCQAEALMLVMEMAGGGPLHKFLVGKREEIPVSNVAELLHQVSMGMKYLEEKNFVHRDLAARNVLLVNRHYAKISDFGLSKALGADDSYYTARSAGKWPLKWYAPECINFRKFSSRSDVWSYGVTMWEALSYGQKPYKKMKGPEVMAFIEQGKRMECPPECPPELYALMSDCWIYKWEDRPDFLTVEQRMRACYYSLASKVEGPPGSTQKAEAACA
Description: NVS_ENZ_hZAP70 is a biochemical, single-readout assay that uses extracted gene-proteins in a cell-free assay. Measurements were taken 0 hour after chemical dosing in a 96-well plate.NVS_ENZ_hZAP70 is one of one assay component(s) measured or calculated from the NVS_ENZ_hZAP70 assay. It is designed to make measurements of enzyme activity, a form of enzyme reporter, as detected with fluorescence intensity signals by Fluorescence and electrophoretic mobility shift technology.Data from the assay component NVS_ENZ_hZAP70 was analyzed into 1 assay endpoint. This assay endpoint, NVS_ENZ_hZAP70, was analyzed in the positive analysis fitting direction relative to DMSO as the negative control and baseline of activity. Using a type of enzyme reporter, loss-of-signal activity can be used to understand changes in the enzymatic activity as they relate to the gene ZAP70. Furthermore, this assay endpoint can be referred to as a primary readout, because this assay has produced multiple assay endpoints where this one serves a enzymatic activity function. To generalize the intended target to other relatable targets, this assay endpoint is annotated to the kinase intended target family, where the subfamily is non-receptor tyrosine kinase. […]

Row | Structure (SMILES) | outcome | AC50
1 | O=C(O)C(F)(F)C(F)(F)C(F)(F)C(F)(F)C(F)(F)C(F)(F)C(F)(F)F | inactive | –
2 | O=S(=O)(O)C(F)(F)C(F)(F)C(F)(F)C(F)(F)C(F)(F)C(F)(F)C(F)(F)C(F)(F)F | – | 12.3 µM (active)
